In the supplement of paper PMC12632987:
Whole data set: some 4,500 sequences, median “median log2 fold change of GCK-ALFA target abundance (FLAG IP / Myc IP barcode read proportion)” near 0.078, cut for the lowest 2% near -0.6. This is one part of a sample in which the lowest values are shown more often than they occur.

B1: GBRAP_39_5638 (protein)
chain: SREEEAEETFDYLEALGAKLLSERGISLDELLEEEYKYAREAFKDDPELLAAIDELYELALKGDDTDKLAAAGAFSLVREGKSKEEVLEAVELLIYYLKS
B2: GBRAP_160_4650 (protein)
chain: EERKEKLKERIKELIEEAYEMMKGETHEERIAIARVMGGDIILELDEDEGVSDEAIEEVDKIMDEFVATLEANPDLTDEEIRALLEEMLKKIFEIIDKYT
B3: GBRAP_9_7158 (protein)
chain: MDELVAKLREVIEDAFEEIKEVVPEEVKPIVEKLREEAEKRLEELEEDPEATPEELVEEAKRILREFRERMKKEVDEETAKIVDAIVDTAELEIEEIEEE
B4: GBRAP_39_5717 (protein)
chain: EEEEEAENIFSYYEAVGAAEMYKRGISLEELFERTLAEARELAADDPELLAALEELEELALKAGDEAKLAATGIMVRLVEGAPREEVLADLKKLIAYLKS
B5: GBRAP_160_4742 (protein)
chain: KEELEKLKKEIEEIFKEGIELLKESEKEEALTIVRGIMGDVIMEVMSSEAASDELEEKIAEIADKAIEEVEKNKDAPIEKVIEIVEKAREEILKLIEEEI
B6: GBRAP_160_4574 (protein)
chain: SEEMKKLKEEIKEITEEAKEFIEGQSREEQIAIVKVAMGDILLLLDENPLVSDETEDKAAAIGDALIAYIEAHPDLTAEEIKELLEKATEEIIKLIEKEE
B7: GBRAP_128_3555 (protein)
chain: STEEVVEEAEELLEKIKESDEEEAREYARELVRLLASVDEESREAIVKVILERLPELTVEQLEILADVFREERPKVDPDVANALAEIEVEALNVALEKEE
B8: GBRAP_137_3630 (protein)
chain: ATVEIEVEEYEDVVEITVTLKDAAKAEAVKELVLDVAHEHGALAVSVEVEEDGTLVVTVWVPREKAEAFLEALVRRLQTELGLRVRVRNLDTGEEEEFEP
B9: GBRAP_128_3422 (protein)
chain: SRAAAVARARALLEAMKTADDATAAALADELAALFASADLETAEAIAEVIRAEIPKLTAKQLDILADAFRAALPKLTPEKANIAADVIVDLLNEREELEE
B10: GBRAP_128_3379 (protein)
chain: MDEEKLERVRELVRRAIESDVEETRELTREVVRLMGTLSPEEREAAAEIVIEALPEFSREKLDAIADTIRELRPELDPLGQELAAEVEVAALNRAEELEE
B11: GBRAP_52_6373 (protein)
chain: MEERARELARRILELAEAGDEEGLREEVRRIVEEESDELIAAVLRELRDMILTEPGLDPEALLTAAATLASEVLEAEKGTPETWAALTELLAAALALEQA
B12: GBRAP_52_5974 (protein)
chain: MEEEMRKLAKEIVALILAGDEAGARALLEEIAATKTEEEITLLFKELAKLAKTATPEERDAIVEAALLAEDIALAAGFDEAVMDSNLADVVKAAVDAEKA
B13: GBRAP_184_5132 (protein)
chain: TLLERAVEAKTAEELIAKARAVVEEAAAAGARLVLSVFAEDLSVEDNIAVIRELGELKAAHPQIEAIIVDLPEVSEEDLDKLIEAADAAGVKLVAAIPDE
B14: GBRAP_52_6073 (protein)
chain: MEEKIEKLAEEITEAIKAGDDEKALELLEKAVKELSEEEIKKLLVLTAKKVAKLNEEEHERFVDILDEFEDILIENGISEEDALLIVGDALAALAKEVAK
B15: GBRAP_52_6102 (protein)
chain: MREELRKKVREILELVREGKLEEARKKIKELVESLNDEEIRLVADEIAELAREAAPEDLDAVWTLAEMFAEELEKAGKPEVLVDYLLASTAAALYEREQA
B16: GBRAP_195_5410 (protein)
chain: MKVVGRVLRIEESDTPEDILAKIEAIVAEVKEESNGDLVLVVARHPSVPEETVRAAVAEAAERYPEIKITVEIFDDISLPLETLEAFARMEVANEEEERE
B17: GBRAP_160_3988 (protein)
chain: EEEKKKLLKEIEEIFKETYELASGEDPENRLTVVRVHMGEILLLAEESGILSEESIEKIDEILDELVEKVAANPDMTDEELKALLEEALKKIKEIIEAEK
B18: GBRAP_137_3679 (protein)
chain: MKVKITIEEHEDVVEITVTIEDKETGEELAEKIEDIAVEVGALAISVEKNEDGTYEVTIYVPKEKLEELLKKILELLKDADEVEIIRIVDGKETVEVIKN
B19: GBRAP_73_6498 (protein)
chain: LTDTGLTDEEIADIVDHENDIFNGGEEAYEAAVARIRAALPELSPERQELLRRILEAAERAKKKDKLLAYELVALALAVVEGLDLEKARRALEALEKRLE

Target: GABARAP, O95166
Assay: median log2 fold change of GCK-ALFA target abundance (FLAG IP / Myc IP barcode read proportion) (log2 ratio); each designed protein is fused to an ALFA-tag nanobody in HEK293 cells to bring the named protein to FLAG-tagged glucokinase (GCK); Myc marks an untargeted standard; higher = target protein stabilised (more abundant)
Conditions: target protein: 3xFLAG-MCP-GCK-ALFA reporter; HEK293 landing pad (RPLP)
Outline: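 Binders fused to an ALFA nanobody were recombined as a library into HEK293 landing-pad cells, which were induced with 2 μg mL^−1 doxycycline and then transfected to express a FLAG-tagged target and a Myc-tagged standard. After 48 h, circular RNA barcodes recovered by anti-FLAG and anti-Myc immunoprecipitation of lysates were reverse transcribed, amplified and sequenced. Each binder's target abundance is the median log2 ratio of FLAG to Myc barcode read proportions, from barcodes present at ≥10^−7 in both replicates, binders carrying ≥3 barcodes per replicate, a 10^−6 pseudocount and pooled replicates.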

Sequence of GABARAP, O95166 (O95166 whole entry, the tested form may be a part): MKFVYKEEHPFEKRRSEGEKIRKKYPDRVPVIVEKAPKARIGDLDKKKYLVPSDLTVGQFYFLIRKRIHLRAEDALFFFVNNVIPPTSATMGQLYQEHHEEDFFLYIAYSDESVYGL

Binder	median log2 fold change
B1	0.2
B2	-0.715
B3	0.0143
B4	0.239
B5	0.15
B6	-0.302
B7	-0.0585
B8	-0.302
B9	-0.139
B10	0.284
B11	-0.998
B12	-0.0573
B13	0.00161
B14	-0.605
B15	0.197
B16	0.261
B17	-0.199
B18	-0.124
B19	-0.718
